For some assays here: Measured potencies and affinities stand elsewhere.
How the values were obtained:
Design in all cases: scale not given: direction of the effect not stated beside the values
[1] = molecular target: Protein translocase subunit SecA (Escherichia coli (strain K12)) (UniProt P10408); test: Assay to Identify E. coli SecA ATPase Inhibitors; type: functional; conditions: 30 µM
[2] = molecular target: T1, Ubiquitin-activating enzyme e1, putative (Leishmania donovani (strain BPK282A1)) (UniProt E9BSI1); test: Leishmania donovani Ubiquitin Activating Enzyme (LdE1); type: functional; conditions: 30 µM
T1 sequence (whole entry): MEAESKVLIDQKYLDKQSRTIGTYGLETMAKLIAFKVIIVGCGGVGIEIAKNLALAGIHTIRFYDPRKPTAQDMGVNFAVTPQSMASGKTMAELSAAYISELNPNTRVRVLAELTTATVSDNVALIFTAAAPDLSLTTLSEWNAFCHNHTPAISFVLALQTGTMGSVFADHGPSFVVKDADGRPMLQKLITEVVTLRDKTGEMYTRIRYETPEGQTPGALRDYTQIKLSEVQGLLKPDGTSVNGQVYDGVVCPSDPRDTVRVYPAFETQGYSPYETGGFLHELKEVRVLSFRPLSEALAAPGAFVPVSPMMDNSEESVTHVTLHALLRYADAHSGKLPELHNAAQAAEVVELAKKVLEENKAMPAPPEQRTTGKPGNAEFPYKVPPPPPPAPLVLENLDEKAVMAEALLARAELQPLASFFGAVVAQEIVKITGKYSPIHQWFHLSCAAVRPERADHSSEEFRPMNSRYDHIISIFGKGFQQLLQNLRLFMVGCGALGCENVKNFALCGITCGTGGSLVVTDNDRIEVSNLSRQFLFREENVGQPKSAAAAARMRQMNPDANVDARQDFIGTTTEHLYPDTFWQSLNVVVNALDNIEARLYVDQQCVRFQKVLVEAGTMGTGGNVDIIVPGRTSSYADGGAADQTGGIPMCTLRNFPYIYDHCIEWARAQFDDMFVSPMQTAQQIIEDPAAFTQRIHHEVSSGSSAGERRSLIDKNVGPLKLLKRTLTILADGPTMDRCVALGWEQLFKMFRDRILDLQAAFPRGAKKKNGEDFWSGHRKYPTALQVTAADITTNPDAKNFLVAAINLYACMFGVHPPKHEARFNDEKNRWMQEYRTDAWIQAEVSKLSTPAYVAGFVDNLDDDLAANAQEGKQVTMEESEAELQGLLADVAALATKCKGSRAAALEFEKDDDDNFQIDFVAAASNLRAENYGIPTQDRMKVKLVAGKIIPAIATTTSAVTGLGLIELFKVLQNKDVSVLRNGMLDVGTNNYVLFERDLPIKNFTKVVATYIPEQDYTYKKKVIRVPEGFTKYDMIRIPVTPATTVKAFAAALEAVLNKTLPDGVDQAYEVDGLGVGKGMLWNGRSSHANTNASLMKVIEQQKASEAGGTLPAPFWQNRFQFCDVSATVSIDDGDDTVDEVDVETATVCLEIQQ

[3] = molecular target: AMP-activated protein kinase, AMPK (Homo sapiens) (UniProt P54646+O43741+P54619+Q9UGJ0+Q9Y478+Q13131+Q9UGI9); test: AMP-dependent Kinase enzyme assay. An in vitro enzyme assay that detects ADP turnover that is directly proportional to AMPK activity. This uses naive AMPK that is activated during the assay with MK-8722; type: functional; conditions: 30 µM
[4] = molecular target: Sialic acid-binding Ig-like lectin 9 (Homo sapiens) (UniProt Q9Y336); test: Hs-Siglec9 ALPHAscreen SOP 20170721; conditions: 10 µM
Sequence of Sialic acid-binding Ig-like lectin 9 (Homo sapiens) (Q9Y336 whole entry): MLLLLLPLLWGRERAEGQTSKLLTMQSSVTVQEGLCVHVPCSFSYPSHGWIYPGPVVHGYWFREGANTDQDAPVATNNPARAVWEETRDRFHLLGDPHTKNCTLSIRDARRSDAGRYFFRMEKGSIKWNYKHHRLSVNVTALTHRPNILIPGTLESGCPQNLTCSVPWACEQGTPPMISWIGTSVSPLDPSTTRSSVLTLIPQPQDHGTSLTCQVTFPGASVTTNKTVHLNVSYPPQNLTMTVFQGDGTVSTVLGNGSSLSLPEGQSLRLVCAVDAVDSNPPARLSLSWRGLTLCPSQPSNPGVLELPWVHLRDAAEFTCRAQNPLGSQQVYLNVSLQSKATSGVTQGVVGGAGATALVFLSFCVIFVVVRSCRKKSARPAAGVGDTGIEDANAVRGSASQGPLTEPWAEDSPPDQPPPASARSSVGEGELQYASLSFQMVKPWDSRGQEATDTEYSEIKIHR

Trypanosoma cruzi = test: Trypanosoma cruzi phosphomannomutase and mannose-1-phosphate guanylyltransferase assay; type: functional; conditions: 10 µM
[5] = molecular target: T2, Arginase-2, mitochondrial (Homo sapiens) (UniProt P78540); test: in vitro enzyme assay to detect the production of urea directly proportional to the activity of Arginase II; type: functional; conditions: 33.3 µM; note: in the data most compounds retested in dose-response had high values
T2 sequence (whole entry): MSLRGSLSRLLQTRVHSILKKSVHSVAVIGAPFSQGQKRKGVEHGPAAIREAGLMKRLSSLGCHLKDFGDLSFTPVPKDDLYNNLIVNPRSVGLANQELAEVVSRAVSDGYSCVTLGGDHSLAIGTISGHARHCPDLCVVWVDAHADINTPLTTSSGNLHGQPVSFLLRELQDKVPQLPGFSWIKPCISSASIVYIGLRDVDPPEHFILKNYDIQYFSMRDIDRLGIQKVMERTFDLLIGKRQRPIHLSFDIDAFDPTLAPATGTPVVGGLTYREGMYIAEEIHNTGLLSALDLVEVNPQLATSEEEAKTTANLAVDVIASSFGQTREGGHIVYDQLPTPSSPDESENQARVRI

[6] = molecular target: T3, Proteasome subunit beta (Trypanosoma cruzi) (UniProt O96673); test: Trypanosoma cruzi proteasome chymotrypsin-like activity (TcProtChymo) assay.; note: in the data most compounds retested in dose-response had high values; type: functional; conditions: 9.37 µM
T3 sequence (whole entry): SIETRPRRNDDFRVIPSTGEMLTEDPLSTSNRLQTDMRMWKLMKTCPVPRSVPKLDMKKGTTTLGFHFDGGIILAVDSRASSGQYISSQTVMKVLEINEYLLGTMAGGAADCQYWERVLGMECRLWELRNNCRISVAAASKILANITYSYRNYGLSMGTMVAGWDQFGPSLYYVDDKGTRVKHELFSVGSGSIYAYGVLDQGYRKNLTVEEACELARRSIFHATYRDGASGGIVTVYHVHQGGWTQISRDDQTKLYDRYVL

Homo sapiens = species: Homo sapiens; test: To identify inhibition of the IFN signalling (Jak-Stat) pathway via expression of an eGFP reporter gene under the control of an IFN-stimulated response element (ISRE) containing MxA promoter.; type: functional; conditions: 30 µM
[7] = molecular target: T4, Tyrosyl-tRNA synthetase, putative (Trypanosoma cruzi (strain CL Brener)) (UniProt Q4DSP6); test: Trypanosoma cruzi tyrosyl tRNA synthetase (TcYRS) _High Tyrosine SOP; type: functional; conditions: 30 µM; note: in the data most compounds retested in dose-response had high values
T4 sequence (whole entry): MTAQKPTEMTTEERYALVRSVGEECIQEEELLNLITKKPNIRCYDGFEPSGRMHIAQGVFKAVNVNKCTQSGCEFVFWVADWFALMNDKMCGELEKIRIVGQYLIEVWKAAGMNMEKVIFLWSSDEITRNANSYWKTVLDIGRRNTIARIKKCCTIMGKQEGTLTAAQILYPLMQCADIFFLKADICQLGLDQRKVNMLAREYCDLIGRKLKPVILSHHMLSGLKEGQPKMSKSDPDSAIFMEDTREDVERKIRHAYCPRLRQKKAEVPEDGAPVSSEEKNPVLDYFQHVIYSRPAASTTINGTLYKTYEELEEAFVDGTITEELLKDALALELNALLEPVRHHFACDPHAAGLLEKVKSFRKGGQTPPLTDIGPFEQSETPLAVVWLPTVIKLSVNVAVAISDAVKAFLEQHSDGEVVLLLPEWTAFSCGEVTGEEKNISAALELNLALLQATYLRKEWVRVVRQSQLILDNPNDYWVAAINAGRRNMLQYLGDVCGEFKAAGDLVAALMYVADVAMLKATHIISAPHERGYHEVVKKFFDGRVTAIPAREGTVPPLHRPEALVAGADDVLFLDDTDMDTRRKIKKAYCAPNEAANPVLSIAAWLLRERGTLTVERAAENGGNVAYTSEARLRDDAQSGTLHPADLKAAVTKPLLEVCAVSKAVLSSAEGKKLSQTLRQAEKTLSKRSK

[8] = molecular target: T4, Tyrosyl-tRNA synthetase, putative (Trypanosoma cruzi (strain CL Brener)); test: Trypanosoma cruzi tyrosyl tRNA synthetase (TcYRS) SOP; type: functional; conditions: 30 µM
[9] = molecular target: Chromo domain-containing protein 1 (Saccharomyces cerevisiae (strain ATCC 204508 / S288c) (Baker's yeast)) (UniProt P32657); test: ScCHD-1 Enzyme Inhibition Assay; type: functional; conditions: 30 µM; note: in the data most compounds retested in dose-response had high values
Sequence of Chromo domain-containing protein 1 (Saccharomyces cerevisiae (strain ATCC 204508 / S288c) (Baker's yeast)) (P32657 whole entry, the tested form may be a part): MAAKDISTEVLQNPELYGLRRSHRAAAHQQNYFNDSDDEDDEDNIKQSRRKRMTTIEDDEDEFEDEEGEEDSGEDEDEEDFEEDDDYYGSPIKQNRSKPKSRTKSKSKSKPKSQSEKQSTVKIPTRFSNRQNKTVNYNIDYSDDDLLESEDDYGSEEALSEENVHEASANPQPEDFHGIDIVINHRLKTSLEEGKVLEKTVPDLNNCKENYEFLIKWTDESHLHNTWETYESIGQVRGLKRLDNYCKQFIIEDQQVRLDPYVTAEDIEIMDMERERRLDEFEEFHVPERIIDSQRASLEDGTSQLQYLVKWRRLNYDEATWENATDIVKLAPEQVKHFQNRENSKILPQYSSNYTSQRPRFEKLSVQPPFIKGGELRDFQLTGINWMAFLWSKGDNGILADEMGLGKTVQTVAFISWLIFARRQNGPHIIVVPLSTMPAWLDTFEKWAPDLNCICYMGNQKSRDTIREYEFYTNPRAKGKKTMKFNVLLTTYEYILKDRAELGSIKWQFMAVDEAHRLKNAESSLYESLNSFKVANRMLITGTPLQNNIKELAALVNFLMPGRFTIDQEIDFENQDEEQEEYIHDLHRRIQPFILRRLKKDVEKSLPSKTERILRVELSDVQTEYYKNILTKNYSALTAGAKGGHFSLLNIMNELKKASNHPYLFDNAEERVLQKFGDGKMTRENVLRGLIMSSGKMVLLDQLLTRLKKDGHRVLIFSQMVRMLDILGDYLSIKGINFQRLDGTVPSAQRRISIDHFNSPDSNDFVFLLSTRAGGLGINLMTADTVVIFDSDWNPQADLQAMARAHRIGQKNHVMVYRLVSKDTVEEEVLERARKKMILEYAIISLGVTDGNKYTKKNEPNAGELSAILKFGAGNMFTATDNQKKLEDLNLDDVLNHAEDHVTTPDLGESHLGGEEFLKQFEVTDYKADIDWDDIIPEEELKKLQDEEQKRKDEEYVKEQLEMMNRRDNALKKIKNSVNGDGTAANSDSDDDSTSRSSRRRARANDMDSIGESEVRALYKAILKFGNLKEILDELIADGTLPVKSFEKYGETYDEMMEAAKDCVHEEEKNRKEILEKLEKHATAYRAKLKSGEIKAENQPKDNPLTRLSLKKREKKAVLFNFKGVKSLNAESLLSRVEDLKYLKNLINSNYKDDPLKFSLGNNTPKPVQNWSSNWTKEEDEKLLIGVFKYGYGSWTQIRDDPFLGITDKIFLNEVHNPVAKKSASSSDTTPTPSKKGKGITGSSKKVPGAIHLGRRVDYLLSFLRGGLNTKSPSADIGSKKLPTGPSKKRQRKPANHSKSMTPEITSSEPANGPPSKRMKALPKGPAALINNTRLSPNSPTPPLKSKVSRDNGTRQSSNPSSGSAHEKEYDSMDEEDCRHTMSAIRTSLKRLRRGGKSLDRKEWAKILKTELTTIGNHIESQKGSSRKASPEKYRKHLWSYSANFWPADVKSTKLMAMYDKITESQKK

Sequence of Protein translocase subunit SecA (Escherichia coli (strain K12)) (P10408 whole entry): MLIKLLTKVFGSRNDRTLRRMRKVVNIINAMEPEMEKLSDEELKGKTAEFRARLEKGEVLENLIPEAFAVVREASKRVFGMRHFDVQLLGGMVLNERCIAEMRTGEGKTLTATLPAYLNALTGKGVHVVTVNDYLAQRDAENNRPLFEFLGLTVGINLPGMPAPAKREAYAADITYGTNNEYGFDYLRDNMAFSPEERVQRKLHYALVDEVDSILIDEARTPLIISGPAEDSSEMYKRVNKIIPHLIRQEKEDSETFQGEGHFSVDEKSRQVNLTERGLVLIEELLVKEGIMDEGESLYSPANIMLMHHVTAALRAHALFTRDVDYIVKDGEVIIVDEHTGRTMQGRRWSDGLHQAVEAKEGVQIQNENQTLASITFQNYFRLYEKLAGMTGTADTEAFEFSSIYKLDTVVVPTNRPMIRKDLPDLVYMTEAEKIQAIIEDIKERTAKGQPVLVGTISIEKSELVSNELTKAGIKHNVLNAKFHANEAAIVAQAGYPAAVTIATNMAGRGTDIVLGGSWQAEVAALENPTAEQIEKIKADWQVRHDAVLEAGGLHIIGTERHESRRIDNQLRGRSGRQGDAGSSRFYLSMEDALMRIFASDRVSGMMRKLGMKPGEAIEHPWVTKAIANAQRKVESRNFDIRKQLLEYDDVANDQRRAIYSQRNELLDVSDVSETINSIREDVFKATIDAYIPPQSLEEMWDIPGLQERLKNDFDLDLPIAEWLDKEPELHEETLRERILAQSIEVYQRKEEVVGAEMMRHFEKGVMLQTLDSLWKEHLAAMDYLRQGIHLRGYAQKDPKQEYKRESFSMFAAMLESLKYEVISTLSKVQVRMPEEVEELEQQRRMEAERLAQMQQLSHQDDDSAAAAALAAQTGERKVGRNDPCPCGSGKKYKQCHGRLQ

Compound	Percent Effect [1]	Percent Effect [2]	Percent Effect [3]	Percent Effect [4]	Percent Effect (Trypanosoma cruzi)	Percent Effect [5]	Percent Effect [6]	Percent Effect (Homo sapiens)	Percent Effect [7]	Percent Effect [8]	Percent Effect [9]
CCOCCCC(=O)NCc1cn2cc(Br)ccc2n1	-1.32%	7.89%	1.23%	-4.68%	-1.66%	0%	24.1%	-9.79%	6.38%	15.6%	-2.98%
Cc1cc2n(n1)CC(CNC1CCN(Cc3ccccc3C)CC1)CN2 (configuration not stated)	-8.28%	0%	-15.1%	13.7%	0.684%	-2.73%	2.49%	16.5%	4.3%	3.7%	-2.06%
O=C(c1ccc(F)cc1)N1C[C@H]2CCC[C@@]2(COCc2ccccn2)C1	-4.13%	8.11%	-4.94%	1.62%	2.44%	7.96%	22%	-12.1%	3.24%	17.9%	1.95%
Cc1noc2ncc(C(=O)N3CCCC3c3cnn(C)c3)cc12 (configuration not stated)	-1.99%	2.53%	-1.98%	-2%	-2.17%	-3.42%	3.52%	12%	-3.45%	-1.27%	-2.49%
Cc1nccn1C1CCCN(C(=O)c2ccc(N3CCCC3)nn2)C1 (configuration not stated)	-4.79%	10.5%	-5.31%	8.97%	1.59%	-0.719%	-4.65%	2.56%	4.43%	11.1%	-6.5%
COCCN(C)C(=O)Cn1cccc(OC)c1=O	-0.736%	5.48%	-9.15%	4.8%	-8.53%	3.99%	18.4%	4.06%	-3.12%	-1.24%	-2.41%
CC(NC(=O)NCCOc1ccc(F)c(F)c1)c1nncn1C (configuration not stated)	-3.44%	5.2%	2.42%	5.57%	7.15%	2.74%	12.5%	16.9%	4.76%	9.41%	-12.3%
COCc1ccccc1C(=O)NCCCN1CCCC1C(=O)N(C)C (configuration not stated)	0.173%	8.22%	-7.48%	6.16%	2.94%	-2.27%	15.8%	13.9%	3.23%	12.5%	-6.47%
CC(C)NC(=O)Cn1cc(-c2ccccc2)cn1	-1.92%	6.33%	6.33%	-0.321%	2.15%	3.23%	13.7%	-2.22%	4.17%	10.1%	1.99%
O=C1NCCN1C1CCN(CCc2cccs2)CC1	-7%	18.2%	-1.15%	-8.84%	5.78%	-3.16%	17.5%	2.25%	5.71%	23.5%	-17.6%
Cc1cc(C)c(CNC(=O)N2CCN(c3ncccn3)CC2)c(=O)[nH]1	-6.02%	7.89%	-4.85%	6.02%	5.08%	3.45%	16.5%	2.72%	3.43%	7.32%	-10.9%
COc1cc(CNC2CCc3nc(C(C)C)nn3C2)cc2c1OCO2 (configuration not stated)	-3.28%	2.63%	-0.342%	1.45%	-0.28%	3.24%	-0.592%	-4.24%	1.48%	-6.17%	-3.88%
CNC(=O)c1nc2c(s1)CCN(C(=O)Cc1ccc(OC)cc1)CC2	-7.69%	5.41%	1.22%	-1.04%	-1.07%	-1.59%	0.369%	8.46%	4.32%	0%	1.61%
O=C(NCCCn1nc2ccccn2c1=O)NC1CCC(O)CC1 (configuration not stated)	-2.16%	2.74%	9.76%	3.96%	-8.62%	0.455%	22.5%	9.28%	0%	2.5%	-4.68%
O=C(NCCc1ccccn1)C1=NN(c2ccccc2)C(=O)CN1	0.741%	15.2%	0.826%	-11.6%	-9.16%	6.08%	4.83%	11.7%	2.46%	13.9%	-1.69%
Cc1ncc(CNC(=O)CCOc2ccccc2)c(C2CCCN2C)n1 (configuration not stated)	-0.839%	-1.35%	18.7%	7.48%	-6.32%	3.02%	6.08%	12.3%	1.07%	1.3%	-1.9%
COc1ccccc1CN(C)C(=O)c1cc(CN2CCC(O)CC2)on1	-4.25%	2.74%	26.1%	19.3%	3.53%	18.6%	12.8%	-1.57%	6.45%	20%	100%
OCc1ccc(Cl)c(NCc2cccnc2)c1	-4.1%	0%	-0.207%	-4.73%	-1.85%	2.37%	2.01%	-2.65%	0%	-5.2%	-6.29%
CC1=Nc2c(c(=O)[nH]n2C(C)C)C(c2ccc(F)c(F)c2)S1 (configuration not stated)	-5.53%	-6.67%	8.28%	12.2%	-0.197%	1.58%	9.8%	34%	18%	20.5%	2.07%
CCOc1cccc(C(=O)NCCC(=O)Nc2ccncc2)c1	-1.91%	-5.26%	3.2%	-0.438%	-2.43%	8.28%	13.7%	3.36%	4.25%	10.4%	-3.67%
CC(=O)N1CCCC1c1nnc2n1CCCCC2 (configuration not stated)	-8.8%	-32.4%	1.68%	-1.76%	-0.195%	5.42%	6.85%	5.46%	7.92%	13.4%	-5.77%
CCc1c(C(=O)N2CCN(CC(N)=O)CC2)cnn1C(C)(C)C	-6.88%	13.2%	-1.82%	18.1%	5.32%	3.6%	11.9%	-6.74%	4.43%	11.1%	-7.68%
